Assay outcomes from PubChem.
The list is not random: actives were taken first. Their share in the collection is about 2.2%.
IEC-6 cytotox: counter-screen for KLF5 inhibitors: cytotoxicity in IEC-6 cells; IEC-6 cytotoxicity, luminescence viability; inhibition, % at 5 µM; 290,000 tested, 0.78% active
KLF5 inhibitor: kruppel-like factor 5 inhibition; DLD-1 KLF5 promoter-luciferase reporter, luminescence; 290,000 tested, 0.23% active; inhibition, % at 5 µM; AID 1700;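 active = inhibition above a per-plate limit of that plate's mean compound inhibition plus 3 SD, cut at about 60% in these data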;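 note: higher means less KLF5 promoter-driven luciferase light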
aSyn UTR inh: 5' untranslated region of α-synuclein, MLPCN primary screen | 300,000 tested, 0.82% active | alpha-synuclein 5'UTR reporter, inhibitor activity | inhibition, % (tested at 7.5 µM) | AID 1813; in the data active = inhibition above about 60%;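 note: H4 neuroglioblastoma cells stably carrying SNCA 5'UTR luciferase fusion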
BaF3 tox: reduces parental Ba/F3 cell viability, JAK2V617F counter-screen | CellTiter-Glo ATP luminescence | inhibition, % at 5.6 µM | 220,000 tested, 1.1% active;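 active = inhibition above a per-campaign cutoff, the mean inhibition of all tested compounds plus 3 SD, cut at about 27% in these data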
APP transl inh: APP translation inhibition | SH-SY5Y APP 5'UTR-luciferase reporter, luminescence | inhibition, % at 2 µM | 190,000 tested, 0.82% active | AID 1285;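 active = inhibition above a set limit, derived from the sample mean plus 3 SD, cut at about 45% in these data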
Ba/F3 V617F tox: loss of viability in JAK2V617F-driven Ba/F3 cells; Ba/F3 EpoR-JAK2V617F viability, ATP luminescence; inhibition, % at 5.6 µM; 220,000 tested, 1.1% active;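 active = inhibition above the campaign mean plus 3 SD over all tested compounds, cut at about 24% in these data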;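 note: cytokine-independent growth of Ba/F3 cells driven by EpoR plus mutant JAK2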
IEC-6 tox confirm: confirmation of cytotoxic compounds in rat IEC-6 intestinal epithelial cells | IEC-6 rat intestinal epithelial viability, luminescence | AID 1907 | shares compounds with IEC-6 cytotox | 1,900 tested, 63% active | inhibition, % at 5 µM
A number is an active result; n = inactive; x = no result shown. Cut-off read from the data, not from the text of the source, unless noted: active = inhibition above about 22%; inactive = the rest.

SMILES	IEC-6 cytotox	KLF5 inhibitor	aSyn UTR inh	BaF3 tox	APP transl inh	Ba/F3 V617F tox	IEC-6 tox confirm
CC(Oc1ccccc1)C(=O)NNC(=O)c1ccccn1 (stereo not given)	n	n	n	n	n	n	x
Cc1cccc2c1N(CCOc1ccccc1Cl)C(=O)C2=O	50	n	n	n	n	n	n
CC1(C)Cc2nc3sc4c(SCC(=O)NCc5ccccc5)ncnc4c3cc2CO1	47.9	n	64.0	36.4	66.8	53.0	51.1
Cc1ccc2c(Cl)c(C(=O)Nc3cccnc3)sc2c1	n	n	n	n	n	n	x
NS(=O)(=O)c1ccc(CNC(=O)c2cc(=O)c3cc(Cl)ccc3o2)cc1	101	n	n	x	x	x	n
CN1CCN(c2ccccc2NC(=O)c2ccccc2F)CC1	n	n	n	n	x	n	x
COc1cc(OC)nc(-n2ncc(Br)c(Br)c2=O)n1	56	n	x	87	94	96	70
Cc1ccc2oc(C(=O)NCc3ccc(S(N)(=O)=O)cc3)cc(=O)c2c1	n	n	n	x	x	x	x
COc1cc2ncnc(NCc3ccccc3)c2cc1OC	26.2	n	n	n	n	n	30.1
O=C(Nc1nc2ccccc2[nH]1)c1cccc(F)c1	n	n	n	x	x	x	x
CCc1nnc(NC(=O)c2ccncc2)s1	n	n	n	n	n	n	x
N#Cc1c(NC(=O)CSc2nc(N)cc(=O)[nH]2)sc2c1CCCCCC2	n	n	n	n	n	n	x
COc1ccc2ccccc2c1/C=N/NC(=S)Nc1cc(S(=O)(=O)N2CCOCC2)ccc1N1CCOCC1	n	n	n	n	n	n	x
C/C(=N\N1CCN(C2c3ccccc3-c3ccccc32)CC1)c1cccnc1	n	n	n	n	n	n	x
CCn1c(=O)cc(OCC(=O)N2CCN(c3ccc(F)cc3)CC2)c2ccccc21	n	n	n	n	n	n	x
CCn1c(O)c(N=NC(=O)CNC(=O)Cc2ccccc2)c2ccccc21	n	n	n	x	x	x	x
Cc1cc(C)cc(NS(=O)(=O)c2ccc3[nH]cc(C(=O)NCc4ccco4)c(=O)c3c2)c1	28.0	n	n	65.5	n	64.2	29.1
CC(C)c1ccc(NC(=O)C(c2ccccc2)N2CCN(C(=O)c3ccco3)CC2)cc1 (stereo not given)	46	n	n	n	n	n	n
COc1cc2c(cc1OC)C(C)N(C(=O)Nc1ccccc1)CC2 (stereo not given)	63	n	n	x	x	x	50
COC1=C(N)C(=O)c2nc(-c3nc(C(=O)O)c(C)c(-c4ccc(OC)c(OC)c4O)c3N)ccc2C1=O	45	n	x	71	95	86	101
CCOc1ccccc1/C=C/c1onc(C)c1S(=O)(=O)N1CCC(C(=O)NC(C)(C)C)CC1	n	n	n	x	x	x	x
O=C(N/N=C/c1ccccn1)c1ccc(Cl)c(Cl)c1	22	n	n	x	x	x	n
COc1ccc(-c2noc(CCC(=O)NC3CCCCCC3)n2)cc1	n	n	n	x	x	x	x
Nc1cc2nn(-c3ccccc3)nc2cc1Cl	101.5	n	n	n	n	n	45.8
COc1ccc(-n2cc(-c3ccccc3)[nH]c2=S)c(OC)c1	26.4	n	n	x	x	x	n
SMILES	IEC-6 cytotox	KLF5 inhibitor	aSyn UTR inh	BaF3 tox	APP transl inh	Ba/F3 V617F tox	IEC-6 tox confirm
Cc1ccccc1N=Nc1c(C)[nH]n(-c2ccccc2)c1=O	n	n	x	n	n	n	x
CCN1/C(=C/c2ccc3cc(C)ccc3[n+]2CC)Sc2cc(C)ccc21	34.8	n	x	84.8	63.1	99.3	33.9
O=C(Cc1ccc(-n2cccc2)cc1)NCc1cccs1	73	n	n	79	94	83	59
COc1cccc(-c2cc(=O)c3cc(NC(=O)c4ccc(N(C)C)cc4)ccc3[nH]2)c1	71	n	115	97	92	91	71
Cc1noc(/C=C/N(C)C)c1S(=O)(=O)N1CCCC(C(=O)NCCC2=CCCCC2)C1 (stereo not given)	n	n	n	n	n	n	n
Cc1ccc(Nc2cc(C)nn2-c2nc(C)cc(=O)[nH]2)cc1	100.9	n	n	97.9	92.1	100.2	101.2
Cc1ccnc(NC(=O)CCC(=O)N(CC(=O)NCc2ccccc2)Cc2cccs2)c1	n	n	n	n	n	n	x
Cc1cc(SCC(=O)OCC(=O)N(C)c2ccccc2)nc2ccccc12	x	x	n	x	x	x	x
CCCC(=O)Nc1nc2ccc(S(=O)(=O)N3CCCCC3)cc2s1	54	n	n	79	79	80	59
Brc1ccc2c(c1)CN1CCCC1=N2	34	n	n	x	x	x	n
O=c1c(Cl)c(Cl)cnn1Cc1ccc(F)cc1	27	n	n	n	51	n	n
Cc1ccc(C)c(NS(=O)(=O)c2ccc(-c3cnc(C4CC4)o3)cc2)c1	93	n	93	x	x	x	62
COCCn1c(=NC(=O)CCS(=O)(=O)c2ccccc2)sc2cc(F)ccc21	n	n	n	x	x	x	x
O=C(c1ccc(N2CCN(C(=O)c3ccc(F)cc3F)CC2)cc1)c1cccc(F)c1	n	n	n	x	x	x	x
C=CCc1cccc(/C=N/NC(=O)c2ccccc2OC)c1O	41	n	n	n	n	n	n
COc1ccc(NC(=O)c2cc3ccc(O)cc3o/c2=N\O)cc1	n	n	n	x	x	x	x
CC(=O)Nc1ccc(NC(=O)c2cc(C)nn2-c2ccccc2)cc1	n	n	n	n	n	n	x
CNC(=S)N/N=C(\C)c1ccc(C)c(C)c1	n	n	n	n	n	n	x
COc1ccc(CCNC(=O)C(=O)NCC2OCCN2C(=O)c2ccc(Cl)cc2)cc1 (stereo not given)	n	n	n	x	x	x	x
COC(=O)CSc1nnc(CCc2ccccc2)n1C	n	n	n	x	x	x	x
Cc1cc(-c2ccc(S(=O)(=O)N3CCCCC3)s2)on1	n	n	n	x	x	x	x
CCC(=O)NC(c1ccc(Cl)cc1Cl)c1ccc2cccnc2c1O (stereo not given)	26	86	75	x	x	x	70
O=C(CSC(=S)N1CCCC1)NCC(=O)Nc1ccccc1Br	x	x	n	x	x	x	x
CCC(=O)N(Cc1cc(=O)[nH]c2ccccc12)c1ccccc1OC	n	n	n	x	x	x	x
CCOc1ccccc1NC(=O)c1cccc(NC(=O)c2ccco2)c1	55	n	n	68	91	82	52
Cc1nc2cc(NC(=O)c3ccc([N+](=O)[O-])s3)ccc2s1	30	n	77	x	x	x	n
Cc1ccccc1NS(=O)(=O)c1cc2c(cc1C)N(C)CCO2	n	n	n	x	x	x	x
O=[N+]([O-])c1ccc(Cl)c(C2Nc3cccc4cccc(c34)N2)c1	70	n	n	103	n	100	35
COc1cc2ncnc(NCc3cccc(Cl)c3)c2cc1OC	33.3	n	n	n	n	n	36.8
Fc1ccc2[nH]c3c(N4CCN(c5ccccc5)CC4)ncnc3c2c1	n	n	n	n	n	n	x
